Records with an inconclusive call do not appear. The source made the active and inactive calls. How the source made its calls: active means hit-call score of the fitted dose curve at least 0.9, where 1 is the maximum; inconclusive means response in the unintended direction; inactive means score below 0.9.

Chain of Cellular tumor antigen p53 (Homo sapiens) (P04637 whole entry, looked up, the tested form may be a part): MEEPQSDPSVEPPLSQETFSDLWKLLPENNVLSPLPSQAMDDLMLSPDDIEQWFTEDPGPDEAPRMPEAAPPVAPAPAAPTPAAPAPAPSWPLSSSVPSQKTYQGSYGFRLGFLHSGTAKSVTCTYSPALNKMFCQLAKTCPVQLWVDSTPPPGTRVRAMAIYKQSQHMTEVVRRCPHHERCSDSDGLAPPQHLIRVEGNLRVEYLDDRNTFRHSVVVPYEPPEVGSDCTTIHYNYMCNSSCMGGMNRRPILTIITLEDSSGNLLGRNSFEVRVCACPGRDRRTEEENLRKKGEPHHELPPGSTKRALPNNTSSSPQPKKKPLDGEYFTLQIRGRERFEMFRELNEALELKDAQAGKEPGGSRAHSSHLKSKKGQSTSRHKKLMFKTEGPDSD

The test addresses Cellular tumor antigen p53 (Homo sapiens) (UniProt P04637). Description: TOX21_p53_BLA_p5_ratio: Tox21 HCT-116 p53 Agonism Beta-lactamase Assay, Ratio, Phase 5 (AID 2283599). The source says:
TOX21_p53_BLA_p5 is a cell-based, single-readout assay that uses HCT116, a human intestinal cell line, […] in a 1536-well plate.TOX21_p53_BLA_p5_ratio is an assay readout measuring reporter gene via receptor activity and designed using inducible reporter (beta lactamase induction) detected with GAL4 b-lactamase reporter gene. The signal is derived from the ratio of cleaved (ch2) to uncleaved (ch1) reporter gene substrate used as the measure of target activity.Data from the assay component TOX21_p53_BLA_p5_ratio was analyzed into 1 assay endpoint. This assay endpoint, TOX21_p53_BLA_p5_ratio, was analyzed in the positive analysis fitting direction relative to DMSO as the negative control and baseline of activity. Using a type of inducible reporter, gain-of-signal activity can be used to understand changes in the reporter gene as they relate to the gene TP53. Furthermore, this assay endpoint can be referred to as a primary readout, because this assay has produced multiple assay endpoints and this ratio serves a reporter gene function to understand target activity. To generalize the intended target to other relatable targets, this assay endpoint is annotated to the DNA binding intended target family, where the subfamily is tumor suppressor.
Thawing Method: Place 14 mL of pre-warmed thaw medium into a 15 mL of conical tub. Remove the vial of cells to be thawed from liquid nitrogen and thaw rapidly by placing at 37C in a water bath with gentle agitation for 1-2 minutes. Decontaminate the vial by wiping with 70% ethanol before opening in a biological safety cabinet. Transfer the vial contents drop-wise into 14 mL of thaw medium in a sterile 15-mL conical tub. Centrifuge cells at 900 rpm for 4 minutes and resuspend in thaw medium. Transfer contents to the T75 tissue culture flask containing Thaw Medium and place flask in a humidified 37C/5% CO2 incubator. Switch to growth medium at first passage.Propagation Method: Aspirate medium, rinse once in DPBS, add 0.25% Trypsin/EDTA and swirl to coat the cell evenly. Add an equal volume of Growth Medium to inactivate Trypsin after 2-3 minutes incubation at 37C. Centrifuge cells at 900 rpm for 4 minutes and resuspend in growth medium. Cell should be passage or fed at least twice a week.Assay Protocol: Harvest cells from culture in growth medium and resuspend in assay medium. 2.2 Dispense 4000 cells/5 uL/well into 1536-well black/clear bottom plates using a Multidrop dispenser. After the cells were incubated at 37C for 5 hours, 23 nL of compounds dissolved in DMSO were transferred to the assay plate by a PinTool resulting in a 217-fold dilution. Incubate the plates for 16 hours at 37C, 5% CO2. Add 1 uL of 6X LiveBLAzer FRET B/G (CCF4-AM) Substrate Mixture to each well using a BioRAPTR dispenser and incubate the plates at room temperature for 2 hours. Measure fluorescence intensity at 460 and 530 nm emission and 405 nm excitation by an Envision detector. Data is expressed as the ratio of 460nm/530nm emissions. Add 4 uL of Cell-titer Glo to each well using BioRAPTR and incubate the plates at room temperature for 2 hours. Measure fluorescence intensity by a VewLux plate reader.
Regarding `COC(=O)C(C)(C)C`, the outcome was inactive.
In the case of `NS(=O)(=O)c1ccc(C(=O)O)cc1`, the result was inactive.
Consider `Nc1c2c(nc3ccccc13)CCCC2O` (stereo not given), for which the result was inactive.
For `Cc1ccc2ccccc2c1[N+](=O)[O-]` the value was “inactive”.
As for `C#CCN[C@@H]1CCc2ccccc21`, the entry is “inactive”; as for `NC1=NCC2c3ccccc3Cc3ccccc3N12` (stereo not given), “inactive”.
For the molecule `O=C1OC(=O)c2cccc3cccc1c23`, the result was inactive.
Turning to `CCCn1cc[n+](C)c1C`, the result was inactive.
Turning to `COc1cc(C(=O)NC2CCCNC2)cc(OC)c1OC` (stereo not given), the outcome was inactive.
Consider `Clc1ccc2nsnc2c1NC1=NCCN1`, for which the outcome was inactive.
Regarding `Nc1ccc(S(=O)(=O)Nc2ccccc2)cc1`, the result was inactive.
With `COc1ccc2cc([C@H](C)CO)ccc2c1`, the result was inactive.
For the molecule `Cc1ccc(S(=O)(=O)NC(=O)NC2CCCC2)cc1`, the outcome was inactive.
As for `CN1CCN(C2=Nc3ccccc3Oc3ccc(Cl)cc32)CC1`, the entry is “inactive”; as for `Nc1ccccc1S(=O)(=O)O`, “inactive”; as for `CC(C)(O/N=C(\C(=O)N[C@@H]1C(=O)N2C(C(=O)[O-])=C(C[n+]3ccccc3)CS[C@H]12)c1csc(N)n1)C(=O)O`, “inactive”.
As for `CC(=O)Nc1ccc(OCC(O)CNC(C)C)cc1` (stereo not given), the entry is “inactive”; as for `CCCN(CC)C(CC)C(=O)Nc1c(C)cccc1C` (stereo not given), “inactive”.
On to `Nc1ncnc2c1ncn2[C@@H]1O[C@H](COP(=O)(O)O)[C@@H](O)[C@H]1O`, for which the outcome was inactive.
In the case of `O=Nc1ccc(NO)cc1`, the outcome was inactive.
For the molecule `COc1ccc(CCC(=O)c2c(O)cc(O[C@@H]3O[C@H](CO)[C@@H](O)[C@H](O)[C@H]3O[C@@H]3O[C@@H](C)[C@H](O)[C@@H](O)[C@H]3O)cc2O)cc1O`, the outcome was inactive.
Consider `O=S(=O)(O)CO`, for which the outcome was inactive.
For `C[C@@H](O)C(=O)O` the value was “inactive”; for `c1ccc(SCCSc2ccccc2)cc1`, “inactive”.
As to `Nc1ccc(C(=O)O)c(O)c1`, the outcome was inactive.
Consider `CC(C)(C)c1ccc(C=O)cc1`, for which the result was inactive.
`O=C(O)CCCCCCC(=O)O`: the result was inactive.
As for `Nc1ccc(N=Nc2ccc(N)cc2)cc1`, the entry is “inactive”; as for `CCCC(C)C`, “inactive”; as for `CCCCOC(=O)CCS`, “inactive”.
As for `O=C(O)C(O)[C@H](O)[C@@H](O)[C@H](O)[C@H](O)CO` (stereo not given in full), the entry is “inactive”.
Consider `Cc1cccc(C(=O)O)c1[N+](=O)[O-]`, for which the result was inactive.
For the molecule `C=CC(=O)OCCOCCOC(=O)C=C`, the result was inactive.
Take `CCN1CCCC1CNC(=O)c1cc(S(N)(=O)=O)ccc1OC` (stereo not given): the result was inactive.
In the case of `O=C1c2ccccc2C(=O)C1c1ccccc1`, the result was inactive.
`Cc1ccc(N(CC2=NCCN2)c2cccc(O)c2)cc1`: the outcome was inactive.
For `CCCCCCCC/C=C\CCCCCCCC(=O)OCCOC(=O)CCCCCCC/C=C\CCCCCCCC`, the result was inactive.
On to `CCOc1cc(NC(C)=O)ccc1C(=O)OC`, for which the result was inactive.
In the case of `CCOC(=O)Nc1ccc2c(c1)N(C(=O)CCN1CCOCC1)c1ccccc1S2`, the outcome was inactive.
Take `C=CC(=O)[O-].C=CC(=O)[O-].[Zn+2]`: the outcome was inactive.

The values are drawn from PubChem BioAssay (EPA / NIEHS).
